15 compounds from PubChem BioAssay (NCI) can be followed below.

Among the test systems are T-47D breast; BT-549 breast; MDA-MB-435 melanoma; SW-620 colon; MCF7 breast; HCT-116 colon; HCC-2998 colon; KM12 colon.
Assay in all cases: NCI-60 one-dose screen, 48 h (100 = growth as untreated, 0 = no growth, -100 = all killed)
Conditions in all cases: 10 µM unless noted

Structures are written as SMILES. The panel holds about 83,000 compounds, 20% with a hit somewhere; the sample as a whole holds those more often.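 Cell lines were cultured in 96-well plates, exposed to a single compound concentration, and assessed for percent growth 48 hours later.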 Values without a mark were called inactive. Active and inactive are the calls of the source. Rule for the calls: active = growth percent below 10; inactive = the rest.

As for `S=c1[nH]nc2ccccn12`, the growth was 106% in the assay on T-47D breast; 110% with BT-549 breast; 108% in the assay on MDA-MB-435 melanoma; 105% in the assay on SW-620 colon; 94.3% in the assay with MCF7 breast; 108% in the assay on HCT-116 colon. Also, the growth was 102% in the assay on HCC-2998 colon and 116% in the assay on KM12 colon.

As to `CN1CCN(c2ccc3nc(-c4[nH]ncc4Nc4ncnc5[nH]ccc45)[nH]c3c2)CC1`, the growth in the assay on T-47D breast was -3.09% (active); in the assay on BT-549 breast, -41.9% (active); in the assay on MDA-MB-435 melanoma, 0.107% (active); with SW-620 colon, 3.78% (active); in the assay with MCF7 breast it was 3.28% (active); in the assay with HCT-116 colon, 2.16% (active). The figures for the growth in the assay with HCC-2998 colon and in the assay with KM12 colon were -23.2% (active) and 10.2%, respectively.

Regarding `Cc1ccc2oc(=O)cc(-c3sc(N4CCCCC4)nc3-c3ccccc3)c2c1`, the growth with T-47D breast is 76.8%; with BT-549 breast, 91.2%; in the assay on MDA-MB-435 melanoma it was 103%; in the assay on SW-620 colon, 96.5%; with MCF7 breast it was 70.5%; with HCT-116 colon, 89%. In addition, the growth was 99.3% with HCC-2998 colon and 94.8% in the assay on KM12 colon.

Regarding `CC(C)=CCC[C@](C)(O)[C@H]1CC[C@]2(C)[C@@H]1CC[C@@H]1[C@@]3(C)C/C(=C/c4cccc([N+](=O)[O-])c4)C(=O)C(C)(C)[C@@H]3CC[C@]12C`, the growth in the assay with T-47D breast was 60.2%; in the assay with BT-549 breast, 97.1%; with MDA-MB-435 melanoma, 94.2%; in the assay on SW-620 colon, 72.6%; in the assay on MCF7 breast, 72.8%; in the assay with HCT-116 colon it was 51.5%. The growth in the assay on HCC-2998 colon is 85.7%; in the assay with KM12 colon, 86%.

For `Cn1cc(-c2csc(-c3cn(CCN)c4ccc(Br)cc34)n2)c2cccnc21`, the growth with T-47D breast is 45.5%; in the assay on BT-549 breast it was 93.2%; in the assay with MDA-MB-435 melanoma, 91.1%; with SW-620 colon, 21.1%; with MCF7 breast, 20.9%; in the assay on HCT-116 colon, 58.7%. Besides, the growth in the assay with HCC-2998 colon was 97.9%; in the assay on KM12 colon, 71.8%.

As to `COc1cnc2c(c1)C(=O)c1c-2n(CCCNCCN2CCOCC2)c(=O)c2cc([N+](=O)[O-])ccc12`, the growth was 15.7% in the assay on T-47D breast; 13.4% with BT-549 breast; 13.7% in the assay on MDA-MB-435 melanoma; -55.2% (active) in the assay with SW-620 colon; 3.37% (active) with MCF7 breast; -60.4% (active) in the assay on HCT-116 colon. Further, the growth with HCC-2998 colon is -73.3% (active); in the assay with KM12 colon, -38.1% (active).

In the case of `CC/C=C\C[C@H]1CC=C2C(=O)C=C[C@@H]2CC=CCCCC(=O)O[C@@H](CCCCC)CC=C2C(=O)C=C[C@@H]2CC=CCCCC(=O)O[C@@H](CCCCC)CC=C2C(=O)C=C[C@@H]2CC=CCCCC(=O)O[C@@H](CCCCC)CC=C2C(=O)C=C[C@@H]2CC=CCCCC(=O)O1`, the growth is 29.5% [7.9 µM] with T-47D breast; -17.3% [7.9 µM] (active) with BT-549 breast; -23.1% [7.9 µM] (active) in the assay with MDA-MB-435 melanoma; 9.77% [7.9 µM] (active) in the assay on SW-620 colon; 20.4% [7.9 µM] in the assay on MCF7 breast; -53.6% [7.9 µM] (active) with HCT-116 colon. Also, the growth in the assay with HCC-2998 colon was 88.6% [7.9 µM]; with KM12 colon, 21.1% [7.9 µM].

For `c1csc(-c2nc(-c3cc4ccccc4c(N4CCOCC4)n3)cs2)c1`, the growth with T-47D breast was 71.2%; in the assay on BT-549 breast it was 103%; with MDA-MB-435 melanoma it was 38%; in the assay with SW-620 colon, 97.2%; with MCF7 breast, 80.5%; in the assay on HCT-116 colon, 100%. For the same compound, the values for the growth in the assay with HCC-2998 colon and with KM12 colon were 103% and 99.7%, respectively.

Regarding `COc1ccc2c(c1)c(-c1nc(-c3cn(C)c4ncccc34)cs1)cn2CCCN1CCCCC1`, the growth was 64% in the assay on T-47D breast; 80.5% in the assay on BT-549 breast; 26% with MDA-MB-435 melanoma; -22.9% (active) with SW-620 colon; 34% in the assay with MCF7 breast; -93.2% (active) with HCT-116 colon. The growth is 102% in the assay on HCC-2998 colon and 57.4% in the assay with KM12 colon.

`Cc1cc(N(CCCNc2ccnc3cc(Cl)ccc23)Cc2ccco2)nc(Cl)n1`: the growth in the assay on T-47D breast was 21.8%; in the assay on BT-549 breast, 35.2%; in the assay with MDA-MB-435 melanoma, 72.2%; in the assay with SW-620 colon, 66.2%; with MCF7 breast it was 42.4%; in the assay on HCT-116 colon, 28.2%. In addition, the growth with HCC-2998 colon is 75.2%; in the assay on KM12 colon, 65.7%.

Take `O=C1C(Cl)=C(Nc2ccc(S(=O)(=O)c3ccc(NC4=C(Cl)C(=O)c5ccccc5C4=O)cc3)cc2)C(=O)c2ccccc21`: the growth in the assay on T-47D breast is -39.6% (active); with BT-549 breast, 31.4%; in the assay on MDA-MB-435 melanoma it was 10.5%; in the assay on SW-620 colon, 0.736% (active); in the assay on MCF7 breast, -55.1% (active); in the assay on HCT-116 colon, -85.7% (active). The growth in the assay with HCC-2998 colon was 47.1%; in the assay on KM12 colon, 5.09% (active).

With `N#C/C(=C\c1ccc(-c2ccc(Cl)cc2)o1)c1nc(-c2ccco2)cs1`, the growth was -27.1% (active) in the assay on T-47D breast; 103% in the assay with BT-549 breast; 101% with MDA-MB-435 melanoma; 98.5% with SW-620 colon; 14.5% in the assay on MCF7 breast; 101% in the assay with HCT-116 colon. For the same compound, the growth is 46.3% in the assay on HCC-2998 colon and 67.3% in the assay on KM12 colon.

Turning to `CCCCCC1CCCCN1C(=O)OCC` (stereo not given), the growth is 92.4% with T-47D breast; 98.1% in the assay with BT-549 breast; 115% in the assay on MDA-MB-435 melanoma; 105% with SW-620 colon; 99.3% in the assay on MCF7 breast; 93.6% in the assay with HCT-116 colon. Besides, the growth with HCC-2998 colon is 94.4%; with KM12 colon it was 110%.

With `COc1ccc(C(=O)/C=C/c2cc(-c3cc(OC)c(OC)c(OC)c3)n[nH]2)cc1OC`, the growth is -2.5% (active) in the assay on T-47D breast; -51.6% (active) in the assay with BT-549 breast; -71.6% (active) in the assay with MDA-MB-435 melanoma; -64% (active) with SW-620 colon; -39.6% (active) in the assay on MCF7 breast; -88.7% (active) with HCT-116 colon. Also, the growth is -77.2% (active) in the assay on HCC-2998 colon and -86.7% (active) in the assay on KM12 colon.

As to `C=C(C)[C@@H]1CC[C@]2(/C=N/Nc3ccncc3)CC[C@]3(C)[C@H](CC[C@@H]4[C@@]5(C)CCCNC(C)(C)[C@@H]5CC[C@]43C)[C@@H]12`, the growth in the assay with T-47D breast is 64.5%; in the assay on BT-549 breast, 77.2%; in the assay with MDA-MB-435 melanoma it was 86.7%; in the assay with SW-620 colon it was 41.4%; with MCF7 breast it was 63.2%; in the assay with HCT-116 colon, 43.8%. For the same compound, the figures for the growth in the assay on HCC-2998 colon and in the assay with KM12 colon were 71.3% and 82.1%, respectively.
